HCV inhibitor = blocks hepatitis C virus | Huh7.5.1 HCVcc-Cre infection, luciferase reporter, 44 h | Potency, µM (highest dose often 41.8 µM), without a hit: top-dose activity change, negative = inhibition, hits mostly inhibitors | 340,000 tested, 3.4% active | AID 651820; further: potency means the concentration at half of the fitted maximal effect; on the % scale 0 is the no-effect control and ±100 the full control effect
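Reporter virus HCVcc-Cre (~0.5 moi) infects cells exposed to compound; seeding density 1,000 cells/well with 4 h settling beforehand. Luminescence, 15 sec read, taken 44 h post-infection following a 15 min RT substrate incubation.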
AMA1 RON2 block = AMA1-RON2 (P. falciparum) interaction inhibition; Potency, µM (highest dose often 58.2 µM), for the others: top-dose activity change, negative = inhibition, actives largely listed as inhibitors; 360,000 tested, 0.2% active; AlphaScreen AMA1-biotinylated RON2 peptide binding;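 further: potency means the concentration at half of the fitted maximal effect; 0% = vehicle wells and -100% = peptide control; nearly all actives have a fitted effect of over 45% in size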
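AMA1 (3D7) with his tag at 25 nM final met compounds first, then biotinylated RON2 peptide at 25 nM; detection used donor plus acceptor beads, 10 µg/mL apiece, read by AlphaScreen after 30 min at room temperature.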
Pf growth 96h = inhibits malaria parasite growth, 96 h; P. falciparum luciferase reporter growth, 96 h; Potency, µM (top dose mostly 28.7 µM), inactives show top-dose activity change, negative = inhibition, actives largely listed as inhibitors; 320,000 tested, 6.9% active; further: potency means the concentration at half of the fitted maximal effect; on the % scale 0 is the no-effect control and ±100 the full control effect
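Delayed-death screen, second-generation endpoint: infected erythrocytes, 2% hematocrit, 0.05% parasitemia final; 96 hours at 37 C, 5% CO2; luciferase detection reagent; luminescence decrease equals reduced growth.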
Pf growth 48h = P. falciparum growth inhibition at 48 hours (one generation); P. falciparum luciferase growth in erythrocytes, 48 h; Potency, µM (titrated, usually from 28.7 µM), for inactives: top-dose activity change, negative = inhibition, actives largely listed as inhibitors; 310,000 tested, 5.9% active; further: potency means the concentration at half of the fitted maximal effect; on the % scale 0 is the no-effect control and ±100 the full control effect
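Luciferase-expressing P. falciparum in infected erythrocytes (2% hematocrit, 0.1% parasitemia final) in RPMI 1640/0.5% Albumax were exposed to compound for 48 hours at 37 C, 5% CO2; growth read as luminescence.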
Cycloheximide cs = affects cycloheximide protein synthesis inhibition readout, counter-screen | max response, % | AID 2314 | cell reporter, cycloheximide protein synthesis inhibition counterscreen | 300,000 tested, 12% active; in the data active means max response mostly above about 13%, no sharp cut-off; inactive means mostly below about 14%; further: read at 38.3 µM for the half of the compounds with a filed dose; 0% is about no effect
Shiga toxin inh = Shiga toxin inhibition; Vero cells, Shiga toxin protein synthesis inhibition reporter; inhibition, % at 38.7 µM; 290,000 tested, 9.2% active; in the data active means inhibition mostly above about 28%, no sharp cut-off; inactive means mostly below about 43%; further: 0% is about no effect
* = called active by the depositor; [ ] = another dose, or the depositor's remark. Shown are actives, neighbours in structure and some others; about 21% of the full set was active somewhere. Unless noted, the call rests on the fitted dose curve; in most records, active means well fitted curve in the direction sought with a large enough effect; inconclusive means small, poorly fitted or top-dose-only effect, or another doubt; inactive means no such curve, though single readings can be large; an effect the other way counts as inactive or inconclusive.

For O=C(CCNC(=O)c1ccc(Br)cc1)Nc1ccc(S(=O)(=O)Nc2ncccn2)cc1 the results were HCV inhibitor 19%, AMA1 RON2 block -15%, Pf growth 96h 20% and Pf growth 48h -6%.
For Cc1ccc(N2CCN(C(=O)N3CCOCC3)CC2)c(C)c1 the results were HCV inhibitor 12%, AMA1 RON2 block 4%, Pf growth 96h inconclusive, Pf growth 48h 8%, Cycloheximide cs 2 and Shiga toxin inh 13.
Screening Cc1ccccc1S(=O)(=O)N1C[C@H]2CON(C)[C@H]2C[C@H]1c1cccc(Oc2ccccc2)c1 returned HCV inhibitor -22% and AMA1 RON2 block -27%.
For COc1ccc(NC(=O)c2cc(-c3cccs3)on2)cc1OC the results were HCV inhibitor 7%, AMA1 RON2 block 7%, Pf growth 96h -15%, Pf growth 48h -5%, Cycloheximide cs 24* and Shiga toxin inh 36.
Screening Cc1ccc(C(=O)Nc2ccc3ccccc3c2)cc1 returned HCV inhibitor -24%, AMA1 RON2 block 0%, Pf growth 96h inconclusive, Pf growth 48h 132%, Cycloheximide cs -3 and Shiga toxin inh -5.
For Nc1cc(Cl)ccc1C(=O)OCC(=O)N1CCOCC1 the results were HCV inhibitor 4%, AMA1 RON2 block 11%, Pf growth 96h 29%, Pf growth 48h 35%, Cycloheximide cs 21* and Shiga toxin inh 25.
`CC[C@H](C)[C@H](NC(=O)[C@H](Cc1ccc(O)cc1)NC(=O)[C@@H](NC(=O)[C@H](CCCN=C(N)N)NC(=O)[C@@H](N)CC(=O)O)C(C)C)C(=O)N[C@@H](Cc1cnc[nH]1)C(=O)N1CCC[C@H]1C(=O)N[C@@H](Cc1ccccc1)C(=O)N[C@@H](Cc1cnc[nH]1)C(=O)N[C@@H](CC(C)C)C(=O)O` gave Cycloheximide cs 2 and Shiga toxin inh -8.
`Cc1ccc2cc(CN(C(=O)c3ccncc3)C(C)C)c(=O)[nH]c2c1` gave HCV inhibitor -26%, AMA1 RON2 block -2%, Pf growth 96h 8.3µM*, Pf growth 48h inconclusive, Cycloheximide cs -4 and Shiga toxin inh 27.
For O=C(CS(=O)(=O)c1ccccc1)c1ccc2c(c1)OCCO2 the results were HCV inhibitor 19%, AMA1 RON2 block 17%, Pf growth 96h inconclusive, Pf growth 48h 274%, Cycloheximide cs 45* and Shiga toxin inh 58*.
Cc1ccc(NC(=O)c2c(C)nn(-c3ccccc3)c2Cl)c(C)c1 was read as HCV inhibitor inconclusive, AMA1 RON2 block 1%, Pf growth 96h 9%, Pf growth 48h 17%, Cycloheximide cs 23* and Shiga toxin inh 60*.
For O=C(CN1CCN(Cc2ccc(Cl)cc2)CC1)N/N=C/c1cccc(F)c1 the results were HCV inhibitor -30%, AMA1 RON2 block 16%, Pf growth 96h 5%, Pf growth 48h -2%, Cycloheximide cs 2 and Shiga toxin inh -2.
Screening Cc1ccc(OCC(=O)NC2CCCc3ccccc32)c(C)c1 (stereo not given) returned HCV inhibitor 1%, AMA1 RON2 block -4%, Pf growth 96h inconclusive, Pf growth 48h -5%, Cycloheximide cs -4 and Shiga toxin inh 5.
Screening CCCNC(=O)C1(C)CCN(C(=O)/C=C/c2ccccc2)C1 (stereo not given) returned AMA1 RON2 block -5%.
For CS(=O)(=O)N1CCN(Cc2ccc(C(F)(F)F)cc2)CC1 the results were HCV inhibitor -2%, AMA1 RON2 block -23%, Pf growth 96h 9.3µM*, Cycloheximide cs 3 and Shiga toxin inh -5.
Screening CCN1CCN(CC(=O)Nc2cc3c(cc2C(C)=O)OCO3)CC1 returned HCV inhibitor 12%, AMA1 RON2 block 5%, Pf growth 96h 11%, Pf growth 48h 15%, Cycloheximide cs 2 and Shiga toxin inh -19.
`CCCN(C(=O)COc1ccc(C(C)=O)cc1OC)C1CCS(=O)(=O)C1` (stereo not given) gave HCV inhibitor 5%, AMA1 RON2 block 4%, Pf growth 96h -16% and Pf growth 48h -8%.
Cc1cc(NC(=O)C(C)SCC(=O)N(C)Cc2ccccc2F)no1 (stereo not given) was read as HCV inhibitor 1%, AMA1 RON2 block 1%, Pf growth 96h inconclusive and Pf growth 48h -29%.
`CCOC(=O)c1csc(NC(C)=O)n1` gave HCV inhibitor 23%, AMA1 RON2 block 24%, Pf growth 96h inconclusive, Pf growth 48h 82%, Cycloheximide cs 28* and Shiga toxin inh 28.
CC1CCCC(C)N1C(=O)Cn1c(SCC(=O)Nc2ccc3c(c2)OCO3)nc2ccccc21 (stereo not given) was read as HCV inhibitor -15%, AMA1 RON2 block 23%, Pf growth 96h 13µM*, Pf growth 48h inconclusive, Cycloheximide cs -2 and Shiga toxin inh -13.
Screening Cn1cccc1-c1nc2ccc(NC(=O)c3ccc([N+](=O)[O-])cc3)cc2[nH]1 returned HCV inhibitor inconclusive, AMA1 RON2 block -1%, Pf growth 96h inconclusive, Cycloheximide cs -2 and Shiga toxin inh -17.
O=C(C[n+]1ccccc1)N/N=C/c1ccccc1Cl was read as HCV inhibitor 2%, AMA1 RON2 block -2%, Pf growth 96h inconclusive and Pf growth 48h -24%.
For O=C(Nc1ccc(S(=O)(=O)N2CCOCC2)cc1)C1CCN(S(=O)(=O)c2ccccc2)CC1 the results were HCV inhibitor inconclusive, AMA1 RON2 block -12%, Pf growth 96h 2.9µM* and Pf growth 48h inconclusive.
`CN1CCN(C(=O)c2cc(COc3ccccc3)on2)[C@@H](c2ccccc2)C1` gave HCV inhibitor -1%, AMA1 RON2 block 1%, Pf growth 96h 32%, Pf growth 48h inconclusive, Cycloheximide cs 55* and Shiga toxin inh 117*.
`COCCCN1CC(=O)N2C(c3cccc(OC)c3OC)c3[nH]c4ccccc4c3C[C@H]2C1=O` (stereo not given in full) gave HCV inhibitor -7%, AMA1 RON2 block -6%, Pf growth 96h 12µM*, Pf growth 48h 9.3µM*, Cycloheximide cs -3 and Shiga toxin inh -4.
`O=C(C1=C[C@H](c2coc3ccccc3c2=O)C[C@H](OCc2ccc(CO)cc2)O1)N1CCN(Cc2ccc3c(c2)OCO3)CC1` gave HCV inhibitor 8%, AMA1 RON2 block 0%, Pf growth 96h 1.3µM*, Pf growth 48h 1.5µM*, Cycloheximide cs -2 and Shiga toxin inh -4.
For Cc1cc(C)c(-n2c(C)cc(/C=C3/NC(=O)NC3=O)c2C)c(C)c1 the results were HCV inhibitor -12%, AMA1 RON2 block -4%, Pf growth 96h 5.9µM*, Pf growth 48h inconclusive, Cycloheximide cs -3 and Shiga toxin inh -15.
For S=c1nc(Cc2ccccc2)[nH]c2ccccc12 the results were HCV inhibitor 1%, AMA1 RON2 block 90%, Pf growth 96h inconclusive, Cycloheximide cs -2 and Shiga toxin inh -7.
